Out of some 75,000 compounds screened, about 5,700 (7.6%) were called active. About 7% were inconclusive and are not listed. Calls follow the shape of the dose curve; as a rule, active = well fitted inhibition curve with a large enough effect; inconclusive = small, poorly fitted or top-dose-only effect; inactive = no such curve, though single readings can be large or run the other way. What follows is part of a selection rich in actives, with near analogues and random picks from the rest.
target: 3-hydroxyacyl-CoA dehydrogenase type-2 (Homo sapiens) (UniProt Q99714); assay: qHTS Assay for Inhibitors of HSD17B4, hydroxysteroid (17-beta) dehydrogenase 4; settings: recombinant HSD17B10, NADH fluorescence kinetic; series mostly up to 57.1 µM;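 also: the protocol describes HADH2 (HSD17B10) and not the HSD17B4 of the title; nearly all actives have a fitted effect of over 70% in size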
Procedure, shortened: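 Enzyme plus compound, 15 min room temperature; substrate mix added (NAD+ 1 mM, beta-hydroxybutyryl-CoA 90 uM final); plates read kinetically for NADH fluorescence. HADH2 was His-tagged, E. coli-derived, 20 nM.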
% is scaled to controls: 0 for no effect and ±100 for the full control effect; potency is read from the fitted curve at half-maximal effect.

Potency, active:
Cc1occc1C(=O)Nc1nnc(-c2ccncc2)s1 31.6 µM, CN1CCCc2cc(C#N)c(=O)[nH]c21 15.8 µM, C[C@@H]1O[C@@H](O[C@@H]2[C@@H](O)[C@H](OCCc3ccc(O)c(O)c3)O[C@H](CO[C@@H]3O[C@H](CO)[C@@H](O)[C@H](O)[C@H]3O)[C@H]2OC(=O)/C=C/c2ccc(O)c(O)c2)[C@H](O)[C@H](O)[C@H]1O 2 µM, COc1ccc(-c2cc3ccc(OCc4nn[nH]n4)cc3oc2=O)cc1 25.1 µM, O=c1c(-c2ccccc2)coc2c(CN3CCOCC3)c(O)ccc12 31.6 µM, COCCNc1ncnc2ccc(-c3cccnc3)cc12 31.6 µM, Cc1nc2c(c(=O)n1Cc1ccco1)c1nc3ccccc3nc1n2Cc1ccccc1 25.1 µM, COc1ccc2c(c1OC)C(=O)N(c1ncn[nH]1)C2 31.6 µM, COc1ccc2nc(NC3=NCN(CC4CCCO4)CN3)nc(C)c2c1 (stereo unspecified) 31.6 µM, COc1ccc2c3c(c(=O)oc2c1OCC(=O)C(C)(C)C)CCCC3 25.1 µM, COCCn1c(=O)c(-c2cc(F)cc(F)c2)nc2cnc(N3CCNCC3)nc21 25.1 µM, CSc1sc(C)cc1C1C(C#N)=C(N)N(c2cccnc2)C2=C1C(=O)CCC2 (stereo unspecified) 15.8 µM, Oc1cc2c(cc1O)CN(C(=S)NCCc1ccc(Cl)cc1)CCC2 15.8 µM, CCCOC(=O)Cc1c(O)c2ccccc2[nH]c1=O 31.6 µM, CCCCc1cc(=O)oc2cc(C)cc(OCc3nn[nH]n3)c12 31.6 µM, c1ccc(-c2[nH]ncc2-c2nc3ccccc3[nH]2)cc1 12.6 µM, Cc1cc(N2CCCCC2)nc2ccc(Cc3ccc4nc(N5CCCCC5)cc(C)c4c3)cc12 3.16 µM, Cc1nc2cnc(N3CCN(C)CC3)nc2n(CCC#N)c1=O 31.6 µM, CC(=O)N1CCC(C(=O)Nc2nc(-c3ccccc3)ns2)CC1 10 µM, CCOc1ccccc1C(=O)NCc1ccco1 25.1 µM

Potency, inactive:
COc1ccc(NC(=O)CN2CCN(S(=O)(=O)c3ccc(F)cc3)CC2)cc1Cl, Cc1cc(N2CCCC2)n2nc(C)c(-c3ccccc3)c2n1, Cn1cccc1C(=O)Nc1nccs1, COc1cc(-c2nn3c(-c4cccc(C)c4)nnc3s2)cc(OC)c1OC, O=C(OCCN1CCOCC1)C1(c2ccccc2)CCCCC1, COCCNc1ncnc2ccc(-c3ccccc3CN(C)C)cc12, COc1ccc(-c2c3c(=O)n(C)c(=O)n(C)c3cn2-c2cccc(OC)c2)cc1, COc1cc2[nH]c(=O)n(CCC(=O)NC3CCN(Cc4ccccc4)CC3)c(=O)c2cc1OC, CCC(CCC(C)C1CCC2C3CC=C4CC(O)CC[C@@]4(C)C3CC[C@@]12C)C(C)C (stereo partly specified), CCCCn1c(CCCNC(=O)CC)nc2ccccc21, CCn1c(=N)n(CC(=O)c2cccc(OC)c2)c2ccccc21, COc1ccccc1N1CCN(CCN2C(=O)c3ccccc3C(C)(C)C2=O)CC1, CCCCn1c(CN2CCN(CCO)CC2)nc2ccccc21, Cc1ccc2c(C(=O)CN3CCCC3)c(C)[nH]c2c1, CCc1ccc(NC(=O)CSc2nnc(-c3cnccn3)n2Cc2ccco2)cc1, Cc1cccc(CNc2ccnc(-c3cccnc3)n2)c1, CCSc1nc(C)nc2c1oc1ccccc12, CCc1ccc(NC(=O)CSc2nc3ccccc3c(=O)n2CCN2CCOCC2)cc1, COc1cc(OC)c(NC(=O)c2ccc(Br)o2)cc1Cl, Cc1nn(CC(=O)Nc2ccc3c(c2)nc(CN2CCCCC2)n3C)c(=O)c2ccccc12, COc1cccc(Cn2c(=O)c(C)nc3cnc(Oc4ccccc4)nc32)c1, CCCCNC(=O)c1c[nH]c2ccc(S(=O)(=O)Nc3ccc(OCC)cc3)cc2c1=O, COc1ccc(C(=O)OCC(=O)c2ccc(C)c(S(=O)(=O)N3CCOCC3)c2)cc1OC, C#CC(C)(C)NC(=O)CSc1nc2c(c(=O)n(C)c(=O)n2C)n1CCCC, CN(C)CCOC(=O)C(c1ccccc1)C1(O)CCCC1 (stereo unspecified), COc1ccc(-c2nc(SCC(=O)N3CCOCC3)n[nH]2)cc1, CCCCC/C=C/C=C/C=O, NS(=O)(=O)c1ccc(CCNC(=O)Nc2ccc(Cl)cc2)cc1, COc1ccc(C(=O)N(Cc2ccc(N(C)C)cc2)C2CCS(=O)(=O)C2)cc1 (stereo unspecified), N#CCCN1CCN(S(=O)(=O)c2ccc(S(=O)(=O)NC3CCCCC3)cc2)CC1, CCOc1ccc2cc(C#N)c(SCC(=O)OC)nc2c1, CCCn1nnc2sc3c(c2c1=O)CCC(C)C3 (stereo unspecified), COC(=O)c1cn(CC(=O)NCc2cccs2)c2ccccc12, CC(C)c1nc2oc3c(N4CCN(C)CC4)ncnc3c2c2c1CCC2, CCOC(=O)c1nc(N)sc1C(=O)OCC, COc1ccc(C(c2nnnn2C2CCCCC2)N2CCN(c3ccccc3F)CC2)cc1 (stereo unspecified), N[C@@H](C(=O)O)c1ccc(P(=O)(O)O)cc1, CC1(C)OC2CC(=O)OC[C@@]23C1CC(=O)[C@]1(C)C3CC[C@@]2(C)C(c3ccoc3)OC(=O)C3O[C@@]321 (stereo partly specified), CC(NC(=O)CN1CCN(Cc2ccc(Cl)cc2)C1=O)c1ccc2c(c1)OCCO2 (stereo unspecified), COc1ccccc1N1CCN(C[C@@H]2CN3C(=O)N(C)c4ccccc4C3=N2)CC1, CCc1c(C)sc(NC(=O)OC)c1C(=O)N1CCOCC1, CCn1c(COc2cccc(OC)c2)nnc1SCC(=O)N1CCOCC1, CCN(CC)C(=O)c1sc(NC(=O)c2ccco2)c(C#N)c1C, COc1ccc(C(=O)CSc2nnc(COc3ccccc3)n2Cc2ccco2)cc1, O=C1OC(C(O)CO)C(O)=C1O (stereo unspecified), CCOc1ccc(NC(=O)CSc2nc3c(c(=O)n2-c2ccccc2OC)SCC3)cc1, Cc1nc2nc(COc3ccccc3)[nH]n2c(=O)c1Cc1ccccc1, c1csc(-c2nc(-c3ccncc3)no2)c1, COC(=O)c1ccc(N(CC(=O)NC2CCCC2)C(=O)CNC(=O)c2ccco2)cc1, O=c1[nH]c(-c2cccs2)nc2ccccc12, CCNC(=S)NCC, c1ccc2cc(OCCN3CCCC3)ccc2c1, CCCn1c(SCC(=O)c2ccc3c(c2)OCCO3)nnc1C(C)C, O=C1c2cccc3cccc(c23)N1CN1CCN(c2ccccn2)CC1, c1ccc(Nc2nc(-c3ccncc3)cs2)nc1, COc1ccc(CCN(Cc2cc3cccc(C)c3[nH]c2=O)C(=O)N2CCCC2)cc1OC, COCCn1c(=O)c(-c2ccc(OC)cc2)nc2cnc(Oc3cccc(Cl)c3)nc21, CCOC(=O)CC1=CC(=O)Nc2ccccc2N1, COC(CCN(C)C)(c1ccccc1)c1ccccc1, CCCN(CCC)CCNC(=O)c1cc2c(C)nc3ccccc3c2o1, CN1C(C)(C)CC(NC(=O)CCC(=O)NC2CC(C)(C)N(C)C(C)(C)C2)CC1(C)C, CC(Cc1ccccc1)C(=O)N(C)Cc1ccccc1 (stereo unspecified), CCOc1ccc(C2C(C(=O)NC)=C(C)Nc3nc4ccccc4n32)cc1OC (stereo unspecified), COC(=O)c1ccccc1NC(=O)Cn1nc(C(F)(F)F)c2c1CCC2, CCn1nnc(NC(=O)c2c(OC)cccc2OC)n1, O=C(COc1ccc(S(=O)(=O)NCCc2ccccc2)cc1)N1CCCC1, CCCS(=O)(=O)N1CCN(C(=O)c2cccs2)CC1, CC(C)c1ccc(NS(=O)(=O)c2cn(C)c(=O)n(C)c2=O)cc1, O=C(Nc1nc(-c2ccc3c(c2)OCO3)cs1)c1ccncc1, CN(Cc1ccccc1)c1nc2c(c(=O)[nH]c(=O)n2C)n1CCSc1nc2ccccc2[nH]1, COC(=O)c1cccc(NC(=O)CSc2nc(C)cc(=O)[nH]2)c1, CCOc1cc2[nH]c(=S)n(CCCN3CCCC3=O)c(=O)c2cc1OCC, Cc1cnc(CNc2nc(-c3cccnc3)nc3ccccc23)cn1, O=C(OCc1nnc(-c2ccccc2)o1)c1ccc2c(c1)C(=O)N(CCc1ccccc1)C2=O, O=S(=O)(O)c1nc2ccccc2n1Cc1ccc(Cl)cc1, C/C=C/C=C/C(=O)O, COc1ccc(Oc2ncc3nc(C)c(=O)n(-c4ccccc4)c3n2)cc1, CCC(C)(C(=O)NC1CCCC1)N(C(=O)CNC(C)=O)c1ccc(C)cc1 (stereo unspecified), CC1C(O)CC2C(C(=O)O)=CO[C@@H](O[C@H]3OC(CO)C(O)C(O)C3O)C21 (stereo partly specified), CCCOC(=O)Nc1sc2c(c1C(=O)OCC)CCC2, CC(NC(=O)c1ccc(Cl)cc1)C(=O)N1CCCCC1 (stereo unspecified), CC(C)CO, CCC/C(O)=C1\C(=O)CC(C)(C)CC1=Nc1ccccc1OC, COc1cc(OC)c2c(c1Cl)OC1(C2=O)C(O)=CC(=O)CC1C (stereo unspecified), COC(=O)c1ccc(C23CC4(C2)[C@H](CN(Cc2cccnc2)[C@@H]4c2ccccc2)C3c2ccc(Cl)nc2)cc1 (stereo partly specified)

Activity change, negative = inhibition, inactive:
CO/N=C\[C@@H](C)[C@H](OCc1ccccc1)C(C)C -1.19% [at 11.4 µM], O=C(Cn1ccc(=O)[nH]c1=O)Nc1ccc(C(=O)O)c(O)c1 -0.357% [at 11.4 µM], CCOC(=O)N/N=C1/C[C@@H](O)[C@@H](O)[C@@H]2[C@@H]3C(=O)N(CC)C(=O)[C@H]3CC[C@H]12 7.25% [at 11.4 µM], O=C1NC(=O)[C@@](Cc2ccccc2)(c2cccnc2)N1 -1.35% [at 11.4 µM], c1ccc2sc(SCCSc3nc4ccccc4s3)nc2c1 2.8% [at 11.4 µM], OCCCNCc1ccccn1 -1.43% [at 11.4 µM]
